# Where a name gives a salt, the structure may show the parent alone. ± gives the standard deviation of the averaged measurements.
# Assays:
# Test in all cases: growth (OD600 after 10 h); higher = more growth (less inhibition)
# [1] = system: E. coli TESEC Alr+ wild-type control; conditions: compound 0.1 mM; raw OD600 reference: median of DMSO wells 0.241, cell-free background 0.041
# Method: (§1)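 TESEC Mtb Alr E. coli, or the Alr+ wild-type control, in 384-well plates with Prestwick library compounds at 0.1 mM and 1% DMSO, across arabinose induction levels of 1E3 to 1E7 nM. Growth is read as OD600 after 10 h at 37 °C in triplicate biological replicates.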
# E. coli TESEC Mtb Asd = conditions: compound 0.1 mM
# Method: (§2)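 TESEC E. coli strains in which the native enzyme is deleted and replaced by arabinose-inducible Mtb Asd, DapB, CysH or TrpD, each grown in its selective medium. Strains were screened against the Prestwick library at 0.1 mM and 1% DMSO in 384-well format at low and high arabinose induction. Growth is read as OD600 after 10 h in triplicate.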
# E. coli TESEC Mtb DapB = conditions: compound 0.1 mM
# Method: as §2
# [2] = system: E. coli TESEC Alr+ wild-type control; conditions: compound 0.1 mM; raw OD600 reference: median of DMSO wells 0.49, cell-free background 0.052
# Method: (§3)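 TESEC Mtb Alr E. coli (ΔaraC ΔtolC ΔentC Δalr ΔdadX, arabinose-inducible Mtb Alr) or the Alr+ wild-type control strain, grown in defined M9-fructose medium without D-alanine in 96-well plates with Prestwick library compounds at 0.1 mM and 1% DMSO. Low Alr induction is 0.1 µM arabinose and high induction is 10 mM arabinose.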
# E. coli TESEC Mtb Alr [3] = conditions: compound 0.1 mM
# Method: as §3
# E. coli TESEC Mtb Alr [4] = conditions: compound 0.1 mM; remark: listed apart in the source
# Method: as §1
# [5] = arabinose induction (level): High, raw OD600 reference: median of DMSO wells 0.331, cell-free background 0.041
# [6] = arabinose induction (level): Low, raw OD600 reference: median of DMSO wells 0.417, cell-free background 0.041
# [7] = arabinose induction (level): High, raw OD600 reference: median of DMSO wells […], cell-free background 0.041
# [8] = arabinose induction (level): Low, raw OD600 reference: median of DMSO wells 0.227, cell-free background 0.041
# [9] = arabinose 100 nM, raw OD600 reference: median of DMSO wells 0.413, cell-free background 0.052
# [10] = arabinose 10000000 nM, raw OD600 reference: median of DMSO wells […], cell-free background 0.052
# [11] = arabinose 1000 nM, raw OD600 reference: median of DMSO wells 0.294, cell-free background 0.041
# [12] = arabinose 10000 nM, raw OD600 reference: median of DMSO wells 0.264, cell-free background 0.041
# [13] = arabinose 100000 nM, raw OD600 reference: median of DMSO wells 0.201, cell-free background 0.041
# [14] = arabinose 1000000 nM, raw OD600 reference: median of DMSO wells 0.193, cell-free background 0.041
# [15] = arabinose 10000000 nM, raw OD600 reference: median of DMSO wells 0.146, cell-free background 0.041
SMILES,growth [1],growth (E. coli TESEC Mtb Asd; [5]),growth (E. coli TESEC Mtb Asd; [6]),growth (E. coli TESEC Mtb DapB; [7]),growth (E. coli TESEC Mtb DapB; [8]),growth [2],growth (E. coli TESEC Mtb Alr [3]; [9]),growth (E. coli TESEC Mtb Alr [3]; [10]),growth (E. coli TESEC Mtb Alr [4]; [11]),growth (E. coli TESEC Mtb Alr [4]; [12]),growth (E. coli TESEC Mtb Alr [4]; [13]),growth (E. coli TESEC Mtb Alr [4]; [14]),growth (E. coli TESEC Mtb Alr [4]; [15])
CC[N+]1(C)CCCC(OC(=O)C(O)(c2ccccc2)c2ccccc2)C1 (configuration not stated) [Pipenzolate bromide],0.217 ± 0.0052,0.299 ± 0.035,0.469 ± 0.025,0.234 ± 0.013,0.263 ± 0.058,0.424 ± 0.016,0.409 ± 0.023,0.348 ± 0.025,,,,,
C[C@]12N[C@H](Cc3ccccc31)c1ccccc12 [Dizocilpine maleate],0.2374 ± 0.0019,0.179 ± 0.014,0.415 ± 0.059,,,,0.4169 ± 0.0029,0.304 ± 0.01,0.286 ± 0.009,0.273 ± 0.0096,0.158 ± 0.014,0.123 ± 0.0042,0.134 ± 0.0024
CC(C)[N+](C)(CCC(C(N)=O)(c1ccccc1)c1ccccc1)C(C)C [Isopropamide iodide],0.211 ± 0.003,0.268 ± 0.036,0.41 ± 0.036,0.211 ± 0.025,0.201 ± 0.0096,,0.399 ± 0.025,0.331 ± 0.013,,,,,
C[C@]12C[C@H]3S[C@H]3C[C@@H]1CC[C@@H]1[C@@H]2CC[C@]2(C)[C@@H](O)CC[C@@H]12 [Epitiostanol],0.248 ± 0.0036,0.162 ± 0.018,0.337 ± 0.098,,,0.534 ± 0.0058,0.413 ± 0.014,0.265 ± 0.015,,,,,
CN(C)[C@@H]1C(=O)C(C(N)=O)=C(O)[C@@]2(O)C(=O)C3=C(O)c4c(O)cccc4[C@@](C)(O)[C@H]3C[C@@H]12 [Tetracycline hydrochloride],0.0422 ± 0.00046,0.0539 ± 0.0012,0.0592 ± 0.0072,,,,0.0567 ± 0.0019,0.0604 ± 0.0025,,,,,
CC(=O)OCC(=O)[C@H]1CC[C@H]2[C@@H]3CC[C@H]4C[C@H](O)CC[C@]4(C)[C@H]3C(=O)C[C@]12C [Alfadolone acetate],0.15 ± 0.0034,0.289 ± 0.075,0.19 ± 0.0093,0.137 ± 0.0076,0.157 ± 0.03,0.474 ± 0.013,0.395 ± 0.007,0.257 ± 0.0074,,,,,
NCC1(CC(=O)O)CCCCC1 [Gabapentin],0.255 ± 0.0094,0.478 ± 0.023,0.399 ± 0.044,,,,0.401 ± 0.02,0.325 ± 0.022,,,,,
O=C(CCCN1CCC2(CC1)C(=O)NCN2c1ccccc1)c1ccc(F)cc1 [Spiperone],0.214 ± 0.0064,0.274 ± 0.066,0.43 ± 0.042,0.188 ± 0.013,0.218 ± 0.038,,0.409 ± 0.0039,0.354 ± 0.027,,,,,
"CC[C@@]1(O)C(=O)OCc2c1cc1n(c2=O)Cc2cc3ccccc3nc2-1 [Camptothecine (S,+)]",0.2398 ± 0.0022,0.292 ± 0.075,0.43 ± 0.046,,,,0.465 ± 0.052,0.434 ± 0.031,0.28 ± 0.012,0.267 ± 0.0074,0.192 ± 0.016,0.184 ± 0.0026,0.141 ± 0.0034
C[C@]12CC[C@H](O)C[C@@H]1CC[C@@H]1[C@@H]2CC[C@]2(C)C(=O)CC[C@@H]12 [Epiandrosterone],0.126 ± 0.0063,0.0929 ± 0.015,0.168 ± 0.018,0.152 ± 0.021,0.136 ± 0.006,,0.353 ± 0.043,0.109 ± 0.0099,,,,,
O=c1c2ccccc2[se]n1-c1ccccc1 [Ebselen],0.067 ± 0.0015,0.0698 ± 0.0046,0.061 ± 0.008,0.22 ± 0.027,0.249 ± 0.014,0.538 ± 0.076,0.355 ± 0.009,0.346 ± 0.0078,,,,,
CC(NC(C)(C)C)C(=O)c1cccc(Cl)c1 (configuration not stated) [Bupropion hydrochloride],0.226 ± 0.0027,0.356 ± 0.055,0.41 ± 0.03,,,,0.404 ± 0.012,0.365 ± 0.0095,0.283 ± 0.018,0.257 ± 0.0069,0.229 ± 0.023,0.171 ± 0.0039,0.136 ± 0.0076
O=c1[nH]oc2c1CCNC2 [THIP Hydrochloride],0.26 ± 0.0053,0.262 ± 0.035,0.433 ± 0.04,0.2018 ± 0.0015,0.238 ± 0.014,,0.41 ± 0.013,0.349 ± 0.018,,,,,
CCCC(C)(COC(N)=O)COC(=O)NC(C)C (configuration not stated) [Carisoprodol],0.237 ± 0.008,0.268 ± 0.02,0.322 ± 0.083,0.155 ± 0.0092,0.191 ± 0.015,,0.403 ± 0.01,0.341 ± 0.015,,,,,
O=[N+]([O-])O[C@@H]1CO[C@H]2[C@@H]1OC[C@@H]2O [Isosorbide mononitrate],0.24 ± 0.0084,0.255 ± 0.084,0.345 ± 0.017,,,,0.4231 ± 0.0041,0.324 ± 0.012,0.292 ± 0.0083,0.261 ± 0.018,0.198 ± 0.035,0.209 ± 0.018,0.136 ± 0.0044
CC(C)c1cccc(C(C)C)c1O [Propofol],0.245 ± 0.0043,0.441 ± 0.024,0.439 ± 0.03,,,,0.389 ± 0.01,0.328 ± 0.0056,0.309 ± 0.017,0.255 ± 0.0092,0.202 ± 0.0052,0.175 ± 0.0063,0.144 ± 0.0055
"CN1CCC2(C)c3cc(O)ccc3N(C)C12 (single isomer, unassigned; (-)) [(-)-Eseroline fumarate salt]",0.225 ± 0.0084,0.194 ± 0.027,0.402 ± 0.064,,,,0.42 ± 0.0066,0.317 ± 0.021,,,,,
Oc1ccc2c3c1O[C@H]1[C@@H](O)CC[C@@]4(O)[C@@H](C2)N(CC2CCC2)CC[C@]314 [Nalbuphine hydrochloride],0.233 ± 0.0039,0.381 ± 0.095,0.453 ± 0.036,0.195 ± 0.011,0.214 ± 0.029,,0.4293 ± 0.0018,0.351 ± 0.015,,,,,
CC(C)N(CCC(C(N)=O)(c1ccccc1)c1ccccn1)C(C)C (configuration not stated) [Disopyramide],0.2355 ± 0.0022,0.313 ± 0.084,0.408 ± 0.057,,,,0.41 ± 0.0056,0.351 ± 0.007,0.285 ± 0.018,0.25 ± 0.0026,0.195 ± 0.0071,0.171 ± 0.0034,0.14 ± 0.0064

# From the supplement of paper PMC9262897, “Low-cost anti-mycobacterial drug discovery using engineered E. coli” (Nature Communications, 2022)
